PubChem BioAssay AID652040 (Broad Institute, 2013)
Measured potencies and affinities stand elsewhere. Active and inactive are the calls of the source.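 Rule for the calls: active = falling luciferase signal whose fitted half-maximal concentration is at most twice the top tested dose; inconclusive = flat inhibition between 30 and 70% or a poor curve fit; inactive = the rest.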

Experiment: off-target signal loss in HeLa-CEM21 co-culture – HeLa F-luc CTL cells, cherry-picked, counter-screen for HIV-1 Env fusion inhibitor project, dose response (AID 652040);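 note: 0% = median of neutral control wells and -100% = doxycycline 40 µg/mL wells; more negative values mean stronger loss of luciferase signal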
Details: HeLa-F-luc CTL cells with CEM21, firefly luciferase counterscreen; series mostly up to 35 µM

Question: Which activity change, negative = inhibition does the source give for `CC1CCC(C(C)C)C(OC(=O)Cn2c(-c3ccc(Cl)cc3)[n+](C)c3ccccc32)C1` (centres undefined) here?
Answer: 55.5% [at 8 µM] (inactive)

Question: For `CC(c1nc2ccccc2c(=O)[nH]1)N(C)CCOc1ccc(Cl)cc1` (centres undefined), which outcome is on record?
Answer: inactive

Question: Which outcome does the source give for `O=C(NCc1ccccc1)c1ccc(C(=O)NCc2ccccc2)cc1` here?
Answer: inactive

Question: Which outcome does the source give for `Cc1cc(N2CCN(c3nc4ccccc4s3)CC2)n2ncnc2n1` here?
Answer: inactive

Question: For `C=CCNc1nc2c(c(=O)n(C)c(=O)n2C)n1CCCCCC`, which outcome is on record?
Answer: inactive

Question: Which outcome does the source give for `CC1CCC(C(C)C)C(OC(=O)Cn2c(-c3ccccc3)[n+](C)c3ccccc32)C1` (centres undefined) here?
Answer: inactive

Question: With `CC(NNC(=S)N1CCCCCC1)c1ccc2ccccc2n1` (centres undefined) as the molecule, how does the outcome read?
Answer: inactive

Question: For `Clc1ccc2c(c1)C(C1=NCCN1)c1ccccc1CS2` (centres undefined), which outcome is on record?
Answer: inactive

Question: For `COc1ccc(C)cc1NC(=O)CCNS(=O)(=O)c1ccc2c(c1)CC(C)N2C(C)=O` (centres undefined), which outcome is on record?
Answer: inactive

Question: For `COc1ccc(NS(=O)(=O)c2cccc(C(=O)NNC(=O)CNC(=O)c3ccc(C)cc3)c2)cc1`, which outcome is on record?
Answer: inactive

Question: With `CCc1ccc(Nc2n[n+](-c3ccccc3)c(-c3c(Cl)cccc3Cl)s2)cc1` as the molecule, how does the outcome read?
Answer: inactive

Question: With `COc1ccc(S(=O)(=O)N2CCCCC2)cc1NC(=O)CCCOc1ccc(C)cc1` as the molecule, how does the outcome read?
Answer: inactive

Question: Which outcome does the source give for `O=C(c1ccccc1)N1CCC(c2nc(-c3ccc(S(=O)(=O)NCC4CCCO4)cc3)no2)CC1` (centres undefined) here?
Answer: inactive

Question: For `Nc1ccn([C@@H]2O[C@H](C(=O)NCc3ccc4c(c3)OCO4)[C@@H](O)[C@H]2O)c(=O)n1`, which outcome is on record?
Answer: inactive

Question: Which outcome does the source give for `COC(=O)C[C@H]1C=C[C@H](NC(=O)c2ccccn2)[C@@H](CO)O1` here?
Answer: inactive

Question: With `CCOC(=O)C1CCCN(Cc2nc(N)nc(Nc3ccc(OC)cc3)n2)C1` (centres undefined) as the molecule, how does the outcome read?
Answer: inactive

Question: For `c1coc(CNc2c3c(nc4ccccc24)CCC3)c1`, which outcome is on record?
Answer: inactive

Question: For `CC(=O)Nc1ccc(C(=O)OCC(=O)NC(=O)NCc2ccccc2)cc1`, which outcome is on record?
Answer: inactive

Question: For `O=S(=O)(NCCc1csc(-c2cccnc2)n1)c1ccc(Cl)s1`, which outcome is on record?
Answer: inactive

Question: With `O=C(OCCOc1cccc(Cl)c1)c1cc(S(=O)(=O)N2CCCCC2)ccc1N1CCOCC1` as the molecule, how does the outcome read?
Answer: inactive

Question: For `Cc1ccc(Cn2ncc3c(N4CCN(Cc5ccc(Cl)cc5)CC4)ncnc32)cc1`, which outcome is on record?
Answer: inactive

Question: For `C=CCOc1c(Br)cc(CNc2ccc(NC(=O)C(C)C)c(OC)c2)cc1OC`, which outcome is on record?
Answer: inactive

Question: With `Cc1nc2ccc(NC(=O)c3ccc(Cl)c(S(=O)(=O)N(C)c4ccccc4)c3)cc2s1` as the molecule, how does the outcome read?
Answer: inactive

Question: With `COc1ccc(-c2cn3c(C)c(C(=O)Nc4cccc(NC(C)=O)c4)sc3n2)cc1` as the molecule, how does the outcome read?
Answer: inactive

Question: With `CCOC(=O)C(C)Oc1cccc2c(=O)n(CC(=O)NCCc3ccc(OC)c(OC)c3)ccc12` (centres undefined) as the molecule, how does the outcome read?
Answer: inactive

Question: Which outcome does the source give for `O=C(CCNC(=O)c1ccc(Br)cc1)NNC(=O)COc1ccccc1F` here?
Answer: inactive

Question: Which outcome does the source give for `O=C(Cc1ccc(Cl)cc1Cl)Nc1ccncc1` here?
Answer: inactive

Question: Which outcome does the source give for `COc1ccc(CCN(Cc2cccs2)S(=O)(=O)c2ccc(-n3cnnn3)cc2)cc1OC` here?
Answer: inactive

Question: Which outcome does the source give for `COC(=O)C1CCN(C(=O)COC(=O)c2cc(S(=O)(=O)N3CCOCC3)ccc2C)CC1` here?
Answer: inactive

Question: With `O=C(COC(=O)c1cccc(S(=O)(=O)N2CCOCC2)c1)NCc1ccccc1` as the molecule, how does the outcome read?
Answer: inactive

Question: Which outcome does the source give for `COc1cc(-c2c(-c3cc(OC)c(OC)c(OC)c3)noc2C)ccc1F` here?
Answer: inactive

Question: For `Cc1ccc(C(=O)NCc2ccccn2)cc1S(=O)(=O)N1CCCCC1`, which outcome is on record?
Answer: inactive

Question: For `COc1ccccc1CN(C)C(=O)CN1CCN(C(=O)c2cccs2)CC1`, which outcome is on record?
Answer: inactive

Question: For `COc1ccc(CCNC(=O)C2CCCN(Cc3nc(-c4cccc(Cl)c4)oc3C)C2)cc1OC` (centres undefined), which outcome is on record?
Answer: inactive

Question: For `COC(=O)c1ccc(C(=O)NC2CCCc3c2cnn3-c2ccc(C)c(C)c2)cc1` (centres undefined), which outcome is on record?
Answer: inactive

Question: Which outcome does the source give for `COc1cc(-c2cc(OC)c(O)c(OC)c2)cc(OC)c1O` here?
Answer: inactive

Question: Which outcome does the source give for `COc1ccccc1N/C(N)=N/c1nc(CSc2ccc(C)cc2)cc(=O)[nH]1` here?
Answer: inactive

Question: For `COc1ccc(/C=C/c2nc(S(=O)(=O)c3ccccc3)c(NCCCN(C)C)o2)cc1OC`, which outcome is on record?
Answer: inactive

Question: With `O=C(Nc1ccc(N2CCN(C(=O)c3ccc(Cl)cc3)CC2)cc1)c1ccc2c(c1)OCCO2` as the molecule, how does the outcome read?
Answer: inactive
